Source: PubChem BioAssay (NCATS)
Inconclusive results are not listed. Entries that show only a call come without a potency. Calls of active or inactive are those of the source. The call rests on the fitted dose curve; in most records, active means well fitted cell-killing curve with a large enough effect; inconclusive means small, poorly fitted or top-dose-only effect; inactive means flat fitted curve, though single readings scatter.

Assay: qHTS of pediatric cancer cell lines to identify multiple opportunities for drug repurposing: Primary screen for BT-37 cells (AID 1347094)
Details: BT-37 viability, CellTiter-Glo luminescence, 48 h; series mostly up to 57.3 µM
Excerpt: Drug repurposing or repositioning has been offered as a strategy for drug development in oncology programs. This approach has special potential for childhood cancers and other rare or orphan diseases, where the expected return on new drug development has been a disincentive to pharmaceuticals. […] In this project we exploit the poly-pharmacology of drugs to discover new indications via phenotypic screening of a panel of 19 well-characterized cell lines derived from solid tumors seen in children and adolescents. The goal is to identify approved drugs with previously unrecognized anticancer properties that has the potential to reveal new mechanisms and biological processes involved in carcinogenesis or drug resistance. We employed a titration-based paradigm (quantitative high-throughput screening or qHTS), where all compounds were tested at multiple concentrations for their effect on cell viability. Concentration-response curves (CRCs) were derived directly from the primary screen, and both potency and efficacy values were used to identify compounds with robust bioactivity profiles. We screened the NIH Chemical Genomics Center (NCGC) Pharmaceutical Collection (NPC) and Mechanism Interrogation Plate (MIPE) small molecule collections of approved and investigational compounds against these cell lines; and measured metabolically active cells after 48 hours of compound treatment as a proxy for cell viability. […] Assay Submitter: Nathalia J. Martinez, National Center for Advancing Translational Sciences, National Institutes of Health, Rockville, MD, USA; email: natalia.martinez@nih.gov Shen, M et al. Quantitative high-throughput phenotypic screening of pediatric cancer cell lines identifies multiple opportunities for drug repurposing. Oncotarget 2017 Dec 19;9(4):4758-4772. PMID 29435139.
The cells were obtained from University of North Carolina (UNC), Pediatric Preclinical Testing Program (PPT), and Coriell Institute (CI). qHTS cell viability assay: Cells were assayed in growth media at a density of 500-1,000 cells/well. Five microliters of cells were dispensed into 1,536-well, white, solid-bottom, TC-treated plates (Greiner Bio One) using a multidrop dispenser and incubated at 37 degrees C, 5% CO2, under a humidified atmosphere for 5 hours. Twenty-three nanoliters of compounds and controls (neutral control DMSO or positive control bortezomib at final concentration of 2.3 µM) were subsequently transferred by Kalypsys pintool. For primary screens, the MIPE collection was tested at 11-point dilutions (final concentrations range from 0.78 nM to 46 µM) and the NPC collection at 8-point dilutions (final concentrations range from 0.59 nM to 46 µM). Compounds tested in follow-up screens were assayed at 11-point dilutions. Cells were incubated for 48 hours, followed by addition of 3 µL of CellTiter-Glo (Promega). After a 15 min incubation at room temperature, samples were analyzed for luminescence intensity using a ViewLux High-throughput CCD imager equipped with clear filters.
Potency means the concentration at half of the fitted maximal effect.

Compound | Potency
CCC(=O)OC1CCC2C3CCC4=CC(=O)CC[C@@]4(C)C3CC[C@]12C (stereo not given in full) | inactive
COC(=O)c1cncn1C(C)c1ccccc1 (stereo not given) | inactive
CC1=C(C(=O)O)N2C(=O)[C@@H](N)[C@H]2SC1 | inactive
C[C@H]1CCCC=CC2C[C@H](O)C[C@@H]2[C@H](O)C=CC(=O)O1 (stereo not given in full) | 0.001 µM (active)
CC[C@H]1C=CC=CC[C@@H](C)[C@H](O)[C@@](C)(O)C(=O)[C@@H](C)[C@H](O)[C@@H](C)C(=O)[C@@H](C)[C@H](O)[C@@H](C)C=CC(=O)O[C@@H]2[C@@H](C)[C@H](CC1)O[C@]1(CC[C@H](C)[C@H](C[C@@H](C)O)O1)[C@H]2C | 0.0022 µM (active)
CC(=O)Nc1ccc(OC[C@](C)(O)C(=O)Nc2ccc([N+](=O)[O-])c(C(F)(F)F)c2)cc1 | inactive
CN[C@@H](C)[C@H](O)c1ccccc1 | inactive
CC(O)=C(C#N)C(=O)Nc1cc(Br)ccc1Br | inactive
O=C(O)C(Cl)Cl | inactive
Oc1ccc2c3c1O[C@H]1[C@@H](O)C=C[C@H]4[C@@H](C2)NCC[C@@]341 | inactive
O=c1[nH]c2ccc(Cl)cc2c(N[C@@H]2CN3CCC2CC3)c1-c1nc2ccccc2[nH]1 | 5.44 µM (active)
CC(O)CN1CCN(CC(=O)[O-])CCN(CC(=O)[O-])CCN(CC(=O)[O-])CC1.[Gd+3] (stereo not given) | inactive
CC[C@@]1(O)C(=O)OCc2c1cc1n(c2=O)Cc2cc3ccccc3nc2-1 | 0.0137 µM (active)
COC(C)(C)CCCC(C)C/C=C/C(C)=C/C(=O)OC(C)C (stereo not given) | inactive
CC(=O)[O][Hg][c]1ccccc1 | 2.19 µM (active)
O=S(=O)(CC1CS1)c1ccc(Oc2ccccc2)cc1 (stereo not given) | 19.3 µM (active)
O=S(=O)(O)C(F)(F)C(F)(F)C(F)(F)C(F)(F)C(F)(F)C(F)(F)C(F)(F)C(F)(F)F | inactive
Fc1cc(Br)ccc1CBr | inactive
CCCN(CCC)c1c([N+](=O)[O-])cc(S(N)(=O)=O)cc1[N+](=O)[O-] | 31.7 µM (active)
CC(C)(O)C=CC(=O)[C@](C)(O)[C@H]1[C@H](O)C[C@]2(C)[C@@H]3CC=C4[C@@H](C=C(O)C(=O)C4(C)C)[C@]3(C)C(=O)C[C@@]12C | 1.37 µM (active)

Compound | Potency
COC1=CC(C)=C[C@@H](C)[C@@H](O)[C@@H](C)CC(C)=CC=C[C@H](OC)[C@H]([C@@H](C)[C@@H](O)[C@H](C)[C@@]2(O)C[C@@H](O)[C@H](C)[C@@H](C(C)C)O2)OC1=O | 0.0034 µM (active)
O=[N+]([O-])c1cc([N+](=O)[O-])c2ccccc2c1 | inactive
CC(C)(C)NC[C@H](O)c1ccc(O)cc1Cl | inactive
CC[C@@H](C(N)=O)N1CCCC1=O | inactive
Cc1ccccc1-n1c(Cn2ncc3c(N)ncnc32)nc2cccc(C)c2c1=O | 0.0086 µM (active)
CC1=C(O)C(=O)C=C2C1=CC=C1[C@@]2(C)CC[C@@]2(C)[C@@H]3C[C@](C)(C(=O)O)CC[C@]3(C)CC[C@]12C | 4.85 µM (active)
CCOP(=O)(OCC)C(C)NC(=O)N(CCCl)N=O (stereo not given) | inactive
C[C@]12CC[C@H](O)CC1=CC[C@H]1[C@H]3CCC(=O)[C@@]3(C)CC[C@@H]12 | inactive
c1cc2ccc3cccc4ccc(c1)c2c34 | inactive
C=CCON=C(C[C@H]1O[C@@H]2O[C@]3(C)CC[C@@H]4[C@H](C)CC[C@@H]([C@H]1C)[C@@]24OO3)[C@H]1O[C@@H]2O[C@]3(C)CC[C@H]4[C@H](C)CC[C@@H]([C@@H]1C)[C@@]24OO3 | 0.432 µM (active)
c1cc2c(cc1[C@H]1OC[C@H]3[C@H]1CO[C@H]3c1ccc3c(c1)OCO3)OCO2 | inactive
COCCOCCO | inactive
Nc1ccc([N+](=O)[O-])cc1 | inactive
CC(=CCCC1=CCC(C2=CC(=O)OC2O)OC1O)CCC1=C(C)CCCC1(C)C (stereo not given) | inactive
COc1ccc(N(C(=O)Oc2c(C)cccc2C)c2ccnc(Nc3ccc(N4CCN(C)CC4)cc3)n2)c(OC)c1 | 15.3 µM (active)
CO[C@H]1CCC(O[C@H]2C[C@H]([C@]3(C)CC[C@]4(C[C@H](O)[C@@H](C)[C@@H]([C@@H](C)C=C(C)C(=O)[C@H](C)C[C@H](C)C(=O)O)O4)O3)O[C@]3(O[C@@H]([C@H]4O[C@@](O)(CO)[C@H](C)C[C@H]4C)C[C@H]3C)[C@H]2C)O[C@H]1C (stereo not given in full) | 0.344 µM (active)
C[C@]12CC[C@@H]3[C@@H](CCC4=CC(=O)CC[C@@H]43)[C@@H]1CC[C@@H]2OC(=O)CCc1ccccc1 | inactive
O=[N+]([O-])c1c(Cl)c(Cl)cc(Cl)c1Cl | inactive
S=C(SSC(=S)N1CCCCC1)N1CCCCC1 | 0.309 µM (active)
c1ccc(CCCN2CCN(CCOC(c3ccccc3)c3ccccc3)CC2)cc1 | 24.3 µM (active)
